# According to PubChem BioAssay (EPA / NIEHS):
# Calls of active or inactive are those of the source. The calls were made as follows: active = hit-call score of the fitted dose curve at least 0.9, where 1 is the maximum; inactive = score below 0.9.
# How the values were obtained:
# Details in all cases: mRNA level, 48 h; actives raise or lower the signal
# [1] = read-out: sulfotransferase 2A1 (SULT2A1), SULT2A1 (gene 6822); assay: LTEA_HepaRG_SULT2A1: Life Technologies and Expression Analysis (LTEA) Assay for sulfotransferase 2A1 (SULT2A1) using HepaRG (AID 2283531)
# Summary of the method: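 Expression change of SULT2A1, by qRT-PCR with three housekeeping-gene normalization, was scored bidirectionally versus DMSO. Cells: differentiated HepaRG, dosed in duplicate for 48 h across 8 points, highest 100 µM, half-log dilution, 0.5% DMSO.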
# [2] = read-out: Transforming Growth Factor (TGFA), TGFA (gene 7039); assay: LTEA_HepaRG_TGFA: Life Technologies and Expression Analysis (LTEA) Assay for Transforming Growth Factor (TGFA) using HepaRG (AID 2283532)
# Summary of the method: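 Differentiated human HepaRG cells, plated 48 h then switched to serum-free induction medium, were exposed in duplicate for 48 h to 8-point half-log series from 100 uM in 0.5% DMSO. TGFA mRNA measured by qRT-PCR, normalized to ACTB/GAPDH/POLR2A, bidirectional fit versus DMSO.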
# [3] = read-out: Transforming Growth Factor (TGFB1), TGFB1 (gene 7040); assay: LTEA_HepaRG_TGFB1: Life Technologies and Expression Analysis (LTEA) Assay for Transforming Growth Factor (TGFB1) Transporter using HepaRG (AID 2283533)
# Summary of the method: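 TGFB1 transcript measured by qRT-PCR with normalisation to three housekeeping genes (ACTB, GAPDH, POLR2A); human HepaRG line treated in duplicate for 48 hr with an 8-point series topping at 100 uM, 0.5% DMSO vehicle, bidirectionally fitted.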
# [4] = read-out: TIMP1, TIMP1 (gene 7076); assay: LTEA_HepaRG_TIMP1: Life Technologies and Expression Analysis (LTEA) Assay for TIMP1 using HepaRG (AID 2283534)
# Summary of the method: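 Bidirectional change in TIMP1 transcript versus 0.5% DMSO, measured by TaqMan qRT-PCR with three housekeeping genes for normalization. HepaRG human liver cells dosed 48 h in duplicate, top concentration 100 uM with half-log dilutions.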
# [5] = read-out: Tumor necrosis factor receptor 1 (TNFRSF1A), TNFRSF1A (gene 7132); assay: LTEA_HepaRG_TNFRSF1A: Life Technologies and Expression Analysis (LTEA) Assay for Tumor necrosis factor receptor 1 (TNFRSF1A) using HepaRG (AID 2283535)
# Summary of the method: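 mRNA measured by qRT-PCR (TaqMan, Fluidigm arrays) against ACTB/GAPDH/POLR2A housekeepers after 48 h chemical exposure of HepaRG cells. Top concentration 100 uM, half-log 8-point series, duplicates; vehicle 0.5% DMSO, both fit directions.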
# [6] = read-out: Thyroid Hormone Responsive (THRSP), THRSP (gene 7069); assay: LTEA_HepaRG_THRSP: Life Technologies and Expression Analysis (LTEA) Assay for Thyroid Hormone Responsive (THRSP) using HepaRG (AID 2283536)
# Summary of the method: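 Differentiated human HepaRG cells were exposed in duplicate for 48 h in serum-free induction medium to eight concentrations (top 100 uM, half-log steps, 0.5% DMSO). Expression was quantified by TaqMan qRT-PCR, normalized to ACTB, GAPDH and POLR2A, with bidirectional fitting against DMSO.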
# [7] = read-out: Cellular tumor antigen p53 (Homo sapiens) (UniProt P04637); assay: LTEA_HepaRG_TP53: Life Technologies and Expression Analysis (LTEA) Assay for Tumor Protein P53 (TP53) using HepaRG (AID 2283537)
# Summary of the method: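 HepaRG, 48 h exposure, top 100 uM, half-log 8-point, 0.5% DMSO vehicle, duplicates. Read: TP53 mRNA by TaqMan qRT-PCR, normalised to ACTB/GAPDH/POLR2A; bidirectional fit vs DMSO.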
# [8] = read-out: UDP glucuronosyltransferase (UGT1A1), UGT1A1 (gene 54658); assay: LTEA_HepaRG_UGT1A1: Life Technologies and Expression Analysis (LTEA) Assay for UDP glucuronosyltransferase (UGT1A1) using HepaRG (AID 2283538)
# Summary of the method: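 Readout is UGT1A1 transcript level by qRT-PCR, normalized to three housekeeping genes, after 48 h chemical treatment of HepaRG cells. Concentrations ran from 100 uM down in half-log steps with 0.5% DMSO, and gain or loss relative to DMSO was fitted.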
# [9] = read-out: UDP glucuronosyltransferase (UGT1A6), UGT1A6 (gene 54578); assay: LTEA_HepaRG_UGT1A6: Life Technologies and Expression Analysis (LTEA) Assay for UDP glucuronosyltransferase (UGT1A6) using HepaRG (AID 2283539)
# Summary of the method: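 Expression was quantified by TaqMan qRT-PCR on Fluidigm arrays with ACTB/GAPDH/POLR2A normalization and bidirectional fitting against 0.5% DMSO. HepaRG cells (~100,000/well) were treated in duplicate for 48 h at eight half-log concentrations up to 100 uM in serum-free induction medium.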
# [10] = read-out: X-box binding protein 1 (XBP1), XBP1 (gene 7494); assay: LTEA_HepaRG_XBP1: Life Technologies and Expression Analysis (LTEA) Assay for X-box binding protein 1 (XBP1) using HepaRG (AID 2283540)
# Summary of the method: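 XBP1 transcript by qRT-PCR (housekeeping-normalized: ACTB, GAPDH, POLR2A) after 48 h chemical treatment of HepaRG cells, 8-point half-log series topping at 100 uM, vehicle 0.5% DMSO. Gain and loss of signal fitted relative to DMSO.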
# Chain of Cellular tumor antigen p53 (Homo sapiens) (P04637 whole entry, looked up): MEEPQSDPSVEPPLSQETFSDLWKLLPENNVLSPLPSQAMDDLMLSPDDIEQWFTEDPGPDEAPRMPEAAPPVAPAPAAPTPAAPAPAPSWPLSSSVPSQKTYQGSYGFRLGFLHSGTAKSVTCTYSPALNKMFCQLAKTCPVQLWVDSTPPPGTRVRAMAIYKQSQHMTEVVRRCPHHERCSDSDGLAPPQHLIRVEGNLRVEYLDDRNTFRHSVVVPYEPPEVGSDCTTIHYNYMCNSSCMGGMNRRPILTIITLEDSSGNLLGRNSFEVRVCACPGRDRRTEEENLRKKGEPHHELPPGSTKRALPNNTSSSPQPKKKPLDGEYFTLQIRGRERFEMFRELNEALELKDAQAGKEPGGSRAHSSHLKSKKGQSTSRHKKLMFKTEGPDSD
SMILES,outcome [1],outcome [2],outcome [3],outcome [4],outcome [5],outcome [6],outcome [7],outcome [8],outcome [9],outcome [10],AC50 [8],AC50 [6],AC50 [1],AC50 [7]
Cc1cnc(C2=NC(C)(C(C)C)C(=O)N2)c(C(=O)O)c1 (centres undefined),inactive,inactive,inactive,inactive,inactive,inactive,inactive,inactive,inactive,inactive,,,,
CC1(C)C(C(=O)OC(C#N)c2cccc(Oc3ccccc3)c2)C1(C)C (centres undefined),inactive,inactive,inactive,inactive,,inactive,inactive,,inactive,inactive,50 µM (active),,,
C=CCOC(=O)C(C)(C)OC(=O)c1cc(-n2c(=O)cc(C(F)(F)F)n(C)c2=O)ccc1Cl,inactive,inactive,inactive,inactive,,inactive,inactive,,inactive,inactive,23.1 µM (active),,,
COC(=O)NS(=O)(=O)c1ccc(N)cc1,inactive,inactive,inactive,inactive,,inactive,inactive,inactive,inactive,inactive,,,,
CCOP(=S)(OCC)Oc1nc(Cl)n(C(C)C)n1,inactive,inactive,inactive,inactive,,,inactive,,inactive,inactive,12.5 µM (active),26.1 µM (active),,
CC(C)(C)C(=O)C(Oc1ccc(Cl)cc1)n1cncn1 (centres undefined),,inactive,inactive,inactive,,,inactive,,inactive,inactive,6.35 µM (active),33 µM (active),,
CC1(C)CON(Cc2ccccc2Cl)C1=O,inactive,inactive,inactive,inactive,,inactive,inactive,,inactive,inactive,9.92 µM (active),,,
Clc1nc(Cl)nc(Nc2ccccc2Cl)n1,inactive,inactive,inactive,inactive,,inactive,inactive,inactive,inactive,inactive,,,,
N#Cc1c[nH]cc1-c1cccc2c1OC(F)(F)O2,,inactive,,inactive,,,,,inactive,inactive,34.3 µM (active),18 µM (active),50 µM (active),71.3 µM (active)
COC(=O)N(C(=O)N1CO[C@@]2(C(=O)OC)Cc3cc(Cl)ccc3C2=N1)c1ccc(OC(F)(F)F)cc1,,inactive,inactive,inactive,,,inactive,,inactive,inactive,10 µM (active),40 µM (active),65 µM (active),
